Pf Dd2 inh: Plasmodium falciparum Dd2 growth inhibition | P. falciparum Dd2 growth, SYBR Green, 72 h | Potency, µM (doses to about 28.9 µM), inactives show at the top dose activity, negative = inhibition, usual class: inhibitors | hit rate 4.3% among 120,000; active means well fitted inhibition curve with a large enough effect;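 further: plate controls were DMSO vehicle for no effect and reference drug for full effect; nearly all actives have a fitted effect of over 65% in size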
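Readout: SYBR Green fluorescence, 485 nm excitation, 535 nm emission, after ~16 h lysis at 37C. Before that, Dd2-infected red cells (2.5% hematocrit) grew 72 h with compound, 29 uM top final concentration.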
Numbers without * were called inactive; i = inactive; [ ] = remark or other dose. The sample as a whole holds a higher share of hits than the screen did. Potency means the concentration at half of the fitted maximal effect.

SMILES	Pf Dd2 inh
CCN1c2cc(C(=O)N3CCN(c4ccccn4)CC3)ccc2C(=O)N2CCCCC21 (stereo not drawn)	i
O=C1c2c(nc(COc3ccc4c(c3)OCO4)n2Cc2ccccc2)NCCN1CCOc1ccccc1	i
Cn1c(=O)n(C)c2cc(N3CCCC3)c(NC(=O)Nc3ccccc3)cc21	i
COc1cc2cc(CN3CCC(N(C)C)C3)c(-c3cccc(Cl)c3)nc2cc1OC (stereo not drawn)	7.9µM*
CCOC(=O)c1sc(NC(=O)c2nc3nc(C)cc(C(F)F)n3n2)c(C(=O)OC)c1C	-32%
CC(=O)Nc1ccc(CN2CCn3c(nnc3-c3cccnc3)C2)cc1	i
CN(C)C[C@@H]1CN(C)C[C@H]1NS(=O)(=O)c1cc(F)cc(F)c1	8.9µM*
CC1(C)CN(C(=O)c2ccc(Oc3ccccc3)o2)CC1(C)O (stereo not drawn)	-22%
CCOc1cc(=O)n2c(c1C(=O)Nc1ccc(Cl)cc1C)CCCC2	43%
CC1=C[C@@H](CNC2CCOCC2)[C@H](C(C)C)C[C@H]1Cc1nc2ccccc2n1C	5µM*
C[S+](=O)([O-])N1Cc2ccccc2CC12CN(C(=O)c1ccccc1F)C2	-22%
CCc1ccc(NC(=O)Cn2c(-c3ccc(Cl)cc3)nc(C)c(CCO)c2=O)cc1	-12%
CCN1C(=O)c2ccccc2S(=O)c2ccc(C(=O)NCc3ccccc3OC)cc21 (stereo not drawn)	-20%
O=C1Nc2cnccc2C2(CCN([S+](=O)([O-])c3cccc(C(F)(F)F)c3)C2)O1 (stereo not drawn)	-7%
CS(=O)(=O)N1CCc2cc(S(=O)(=O)NCc3ccccc3Cl)ccc21	3.2µM*
CCOc1ccc(CC(=O)N2CCC(Cc3nc(-c4ccc(OC)cc4)no3)CC2)cc1	8.9µM*
CCC(NCc1cn(CCC(N)=O)c2ccccc12)c1cccs1 (stereo not drawn)	-24%
O=C(c1ccoc1)N1CCC(Oc2ccccc2-c2nc(C3CCOCC3)no2)C1 (stereo not drawn)	i
CNC(=O)c1cc(-c2ccccc2F)cc2c1OCCN2Cc1cccnc1	-22%[44.1 µM]
C[C@@H]1CN(C(=O)c2scc3c2CCCC3)C[C@@]1(O)C1CC1	-18%
O=C(c1ccccc1)N1CCC(c2nc(C3CCOCC3)no2)CC1	-2%
CCCc1noc(-c2cccn3c(CNC(=O)c4cccc(F)c4)nnc23)n1	-8%
CN1C[C@H]2CN(Cc3cn(C)c4ccccc34)CCN2C1=O	-28%[44.1 µM]
Cc1noc(C)c1C(=O)N1Cc2ccccc2CC2(CCN(C)C2)C1 (stereo not drawn)	10µM*
Cc1ccc(C)c(NC(=O)CCc2nc(-c3ccc(C(C)(C)C)cc3)no2)c1	0%
SMILES	Pf Dd2 inh
O=C(NC1CCN(c2cc(-c3ccc(F)cc3)[nH]n2)CC1)c1ccc2c(c1)OCO2	i
CC(C)C1CN(C(=O)C(=O)c2ccco2)CCC(=O)N1CC1CC1 (stereo not drawn)	-1%
CC(=O)N1CCC(N2CCC[C@H]2c2nc(-c3ccc(-n4ccnc4)nc3)no2)CC1	-21%[44.1 µM]
Cc1csc(NC(=O)c2nc3c(o2)CCN(CC2CCCC2)CC3)n1	i
CN(C)Cc1nnc(C2CCN(C(=O)CCc3ccncc3)CC2)n1C	0%
Cc1ccc(Cl)cc1NC(=O)C1CCC(CNS(=O)(=O)c2cccc3nsnc23)CC1 (stereo not drawn)	3.5µM*
CCOC(=O)c1ccc(NC(=O)c2cc3sccc3n2Cc2ccc(Cl)cc2)cc1	-5%
CSCCNC(=O)c1cc(Br)cn2ccnc12	-19%[44.1 µM]
CCCn1ccc2oc(C)c(C(=O)N3CCN(c4ccc(F)cc4)CC3)c2c1=O	-13%
CC(=O)Nc1ccc([C@@H](O)[C@H]2COCC(=O)N2CCCc2ccccc2)cc1	i
CCC(O)c1cc2c(cc1NC(=O)c1cccc(Br)c1)OCCO2 (stereo not drawn)	11µM*
Cc1ccc(C(=O)N2CCCCCCNC(=O)[C@@H]3C[C@@H](C(=O)N4CCc5ccccc5C4)C[C@@H]32)s1	7.9µM*
Cc1ccsc1C(=O)N1CC(C(=O)NC2CCCCC2)C2(CCOCC2)C1 (stereo not drawn)	-4%
CCOCC(=O)N1CCCC(c2nc(-c3ccccc3)no2)CCNC(=O)CC1 (stereo not drawn)	14%
CC(C)c1noc(C2CCCN(C(=O)NCCc3ccccc3)CCC(=O)NCC2)n1 (stereo not drawn)	39%
CC(Cn1cncn1)NC(=O)c1ccc(CCC(C)(C)O)cc1 (stereo not drawn)	-4%
COc1ccc(-c2cc(-c3c(C)noc3C)c3cncn3c2)cc1	5µM*
C#CCOc1ccccc1-c1c(-c2ccccc2)ncn1CCCO	-24%
COc1ccc(-c2noc(CC3CCN(C(=O)c4cc(F)cc(F)c4)CC3)n2)cc1	-26%
CCN(CC)C(=O)C[C@@H]1c2nc(NC(=O)CC(C)(C)C)sc2C[C@@H]2[C@](C)(CO)[C@H](O)CC[C@]21C	i
COCCN1CCC(N2CCN(C(=O)C3CCOCC3)CC2)C1=O (stereo not drawn)	-14%
Cc1cc(C)c(CNC(=O)c2cc(-c3ccccc3C)cc3c2OCCN3C(C)C)c(=O)[nH]1	-17%
Cn1cnc2ccc(-c3cccc(C(F)(F)F)c3)nc2c1=O	4.5µM*
CN1C[C@@H]2CCCN3CCC[C@@H]([C@H]23)[C@H]1CCCC(=O)NCCc1nc2ccccc2[nH]1	5%
O=C(c1ccc2c(Cl)c3c(nc2c1)CCCC3)N1CCN(c2cccc(Cl)c2)CC1	-19%
SMILES	Pf Dd2 inh
COc1ccc2[nH]c3c(c2c1)CCN(C)C31CCN(C(=O)C2CCCC2)CC1	i
CN(CC1CCOC1)S(=O)(=O)c1ccc(F)cc1 (stereo not drawn)	50%[5.79 µM]
N#Cc1c(C(F)(F)F)cc(-c2ccc(F)cc2)nc1SCC(=O)Nc1ccccc1	-1%
O=C1CN(C(=O)CCC(=O)N2CCC(CCOc3ccccc3F)C2)c2ccccc2N1 (stereo not drawn)	i
Cc1noc(-c2cccc(OC3CN(C(=O)c4cccc5[nH]ccc45)C3)c2)n1	i[5.79 µM]
COC(=O)CCNC(=O)C1CN(S(=O)(=O)c2cccnc2)CC12CCCCC2 (stereo not drawn)	-10%
COc1ccccc1N1CCN(C(=O)c2cnn(C(C)(C)C)c2C2CCN(C(=O)OC(C)(C)C)CC2)CC1	6.3µM*
CN1Cc2cccn2CC1CNC(=O)c1cccn1C (stereo not drawn)	-51%
CCOC(=O)C1CCN(C(=O)C2CCN(C3=NS(=O)(=O)C(c4ccc(C)c(C)c4)=C3C)CC2)CC1	4µM*
COCCCNC(=O)Cn1cnc2sc(C)c(S(=O)(=O)N3CCN(c4ccccc4OC)CC3)c2c1=O	-13%
O=C(CC(F)(F)F)N1CCOc2ccc(CN3CCc4ccccc4C3)cc2C1	i
